Assay results from PubChem BioAssay (EPA / NIEHS).
Where “and” joins values, the source holds several entries; their conditions need not be identical. Equal values may be shown once. Some structures have more than one record in an assay (separate samples or runs), and their calls can disagree. Calls of active or inactive are those of the source. How the source made its calls: active means hit-call score of the fitted dose curve at least 0.9, where 1 is the maximum; inactive means score below 0.9.

Test: BSK_SAg_PBMCCytotoxicity: PBMC Cytotoxicity Assessment in the BioMAP Diversity Plus: SAg Assay (AID 2283093);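 further: fitted both ways against DMSO so a hit may be loss or gain of signal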
Details: primary human HUVEC with PBMC
Protocol: BSK_SAg is a cell-based, multiplexed-readout assay that uses umbilical vein endothelium and peripheral blood mononuclear cells, a human vascular primary cell co-culture, with measurements taken at 24 hours after chemical dosing in a 96-well plate.BSK_SAg_PBMCCytotoxicity is an assay component measured in the BSK_SAg assay. It measures Alamar blue related to cell death using Alamar Blue Reduction technology.Data from the assay component BSK_SAg_PBMCCytotoxicity was analyzed into 1 assay endpoint. This assay endpoint, BSK_SAg_PBMCCytotoxicity, was analyzed with bidirectional fitting relative to DMSO as the negative control and baseline of activity. Using a type of viability reporter, gain or loss-of-signal activity can be used to understand changes in the viability. Furthermore, this assay endpoint can be referred to as a secondary readout, because this assay has produced multiple assay endpoints where this one serves a viability function. To generalize the intended target to other relatable targets, this assay endpoint is annotated to the cell cycle intended target family, where the subfamily is cytotoxicity.
The levels of cell surface (or secreted, indicated by the prefix "s") biomarker endpoints were measured by ELISA. Overt cytotoxicity to cells in confluent adherent cultures (all systems other than the BT system) was assessed by measuring total protein levels using sulforhodamine B (SRB) staining in parallel cultures at the time of biomarker measurements, indicated as SRB endpoints. For proliferation assays for adherent cell types, individual cell types are cultured at sub-confluence and relative cell numbers quantified by SRB staining at time points optimized for each system (48 h: 3C and CASM3C systems; 72 h: BT and HDF3CGF systems; 96 h: SAg system). SRB was performed by staining cells with 0.1% SRB after fixation with 10% TCA and reading wells at 560 nm.Viability and proliferation of PBMC (T cells) was quantified by Alamar Blue reduction for the SAg and BT systems. For PBMC viability (referred to as PBMC Cytotoxicity within the assay endpoint names), cells were plated (75,000/well in a 96-well plate) and then chemical samples added for 1 h before addition of activators, SEB and TSST-1 (20 ng/mL final concentration each). Cells were incubated for 90 h. Then, Alamar Blue (20 uL/well) (Invitrogen, Cat DAL1100) was added for 6 h, and the plates were read with a fluorescence microplate reader at 546/580 nm (excitation/emission). For PBMC proliferation, cells were plated and activated as above but incubated for only 16 h prior to addition of Alamar Blue. Plates were read after 6 h.

Structure (SMILES) | outcome | AC50
CC(C)(C)CC(C)(C)c1ccc(O)c(-n2nc3ccccc3n2)c1 | inactive | –
NC(=O)N(O)[C@@H]1C=C[C@H](Oc2cccc(Oc3ccc(F)cc3)c2)C1 | inactive | –
CN(C)C=O | inactive | –
CCCCCCCCCCCCc1ccccc1S(=O)(=O)O | inactive | –
COCC(C)O (stereo not given) | inactive | –
CCCCCCCCCCCCCCCS(=O)(=O)Oc1ccccc1 | – | 5.98 µM (active)
CCCOC(=O)c1ccc(O)cc1 | inactive | –
Nc1cccc2c(N)cccc12 | – | 13.7 µM (active)
CCCCOCCO | inactive | –
O=c1c(-c2ccc(O)cc2)coc2cc(O)ccc12 | inactive | –
OCCC(F)(F)C(F)(F)C(F)(F)C(F)(F)C(F)(F)C(F)(F)F | inactive | 47.7 µM (active) and 55.7 µM (active)
NC(=O)N1C(=O)C(C(=O)c2cc(Cl)cs2)c2cc(F)c(Cl)cc21 (stereo not given) | inactive | –
CCCCCCC(=O)O | inactive | –
O=C(OCCOCCOC(=O)c1ccccc1)c1ccccc1 | inactive | –
CC(O)CO (stereo not given) | inactive | –
OC1CCCCC1 | inactive | –
Oc1cccc(O)c1 | inactive | –
c1ccc2c(c1)Cc1ccccc1-2 | inactive | –
CCc1nn(C2CCCCC2)c2cc(C3(C#N)CCC(C(=O)O)CC3)ccc12 (stereo not given) | inactive | –

Structure (SMILES) | outcome | AC50
Cc1cc(C)c(O)c(C)c1 | inactive | –
CN1CCC[C@H]1c1cccnc1 | inactive | –
c1ccc2c(c1)ccc1ccccc12 | inactive | –
CC[C@H](C)[C@@H](C(=O)O)n1sc2ccccc2c1=O | inactive | –
CC(C)(C)c1cc(C(C)(C)C)c(O)c(C(C)(C)C)c1 | inactive | –
C=C(C)C(=O)OCCC(F)(F)C(F)(F)C(F)(F)C(F)(F)C(F)(F)C(F)(F)F | inactive | –
OCCC(F)(F)C(F)(F)C(F)(F)C(F)(F)C(F)(F)C(F)(F)C(F)(F)C(F)(F)F | – | 23.4 µM (active) and 10 µM (active) and 10.8 µM (active)
NCC(F)(F)C(F)(F)C(F)(F)C(F)(F)C(F)(F)C(F)(F)C(F)(F)F | inactive | 47.2 µM (active)
CCC(=C(c1ccc(O)cc1)c1ccc(OCCN(C)C)cc1)c1ccccc1 | – | 7.32 µM (active)
Cc1cc(CCN2CCN(c3nsc4ccccc34)CC2)cc2c1NC(=O)CC2(C)C | – | 13 µM (active)
N#C[C@@H]1CC(F)(F)CN1C(=O)CNC1CC2CCC(C1)N2c1ncccn1 (stereo not given in full) | – | 8.08 µM (active)
CC(=O)NC1(c2cccc(F)c2)CCN(CC[C@@]2(c3ccc(Cl)c(Cl)c3)CN(c3ccccc3)C(=O)CO2)CC1 | – | 24.7 µM (active)
O=C(O)Cc1cc(I)c(Oc2cc(I)c(O)c(I)c2)c(I)c1 | inactive | –
CCCCCCCCC(=O)O | inactive | –
CC(C)(C)c1cccc(C(C)(C)C)c1O | inactive | –
CC(C)CCCCCCOC(=O)CCCCC(=O)OCCCCCCC(C)C | inactive | –
CC1=C(/C=C/C(C)=C/C=C/C(C)=C/C(=O)O)C(C)(C)CCC1 | inactive | –
OC1CCC(C2CCCCC2)CC1 (stereo not given) | inactive | –
CCc1ccc(CCOc2ccc(CC3SC(=O)NC3=O)cc2)nc1 (stereo not given) | inactive | –
